An excerpt weighted towards active compounds, which were near 3.9% of everything screened.
Wnt bcat act: activators of Wnt/beta-catenin signaling | Wnt/beta-catenin reporter cell assay, activator, plate reader | activation, % at 9.35 µM | 300,000 compounds, 1.2% hits | AID 743398; in the data active means activation above about 30%, passing the limit was not always enough; inconclusive means no clear call, values can overlap the other calls;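 further: 0% = neutral control wells and 100% = positive control wells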
HSF-1 act: increases HSF-1 driven luciferase reporter signal; 300,000 compounds, 1.7% hits; NIH3T3-HGL HSF-1 luciferase reporter, MG132, 8 h; 100% = twice DMSO control signal; activation, % at 9 µM;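 active means mean replicate activation of at least 50% with a set share of replicates each reaching 50%; inconclusive means only one of those two conditions met; inactive means mean below 50% and too few replicates reaching it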;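 further: 0% = median of the neutral control wells and 100% = twice that signal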
MITF act: MITF TRPM1 promoter activation in melanoma cells; SK-MEL-5 TRPM1-promoter luciferase, 24 h; % of positive control, neutral wells = 0; activation, % at 12.5 µM; 300,000 compounds, 0.75% hits;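 active means mean activation of at least 80% with every replicate also reaching 80%; inconclusive means mean reaches 80% but some replicate falls short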;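 further: 0% = neutral control wells and 100% = parthenolide positive control wells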
esBAF inh: inhibitors of esBAF chromatin remodeling in mouse ES cells | 350,000 compounds, 2% hits | AID 602393 | reporter increase, % at 12.5 µM | Bmi1-luciferase knock-in reporter, 24 h; 100% = twice the neutral-well signal; in the data active means activation above about 40%; inconclusive means no clear call, values can overlap the other calls;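 further: 0% = median of the plate's neutral control wells and 100% = double that signal; a rise in the Bmi1 reporter signal indicates esBAF inhibition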
HSF1 inh: HSF1 inhibition; AID 2098; NIH3T3-HGL HSE-luciferase, MG132-induced, luminescence 8 h; stronger effect = lower value; 300,000 compounds, 0.77% hits; activity change, negative = inhibition, % at 7.5 µM (by protocol);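 active means more than half of replicate wells show activity change below -50%, luminescence cut by over half; inconclusive means some wells, but at most half, below -50%; inactive means no replicate well below -50%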;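 further: luciferase reports HSF-1 transcriptional activity via heat shock element; 0% = median of DMSO wells and -100% = zero luminescence signal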
* hit, by the source's call; ? = inconclusive; / = no result given.

SMILES	Wnt bcat act	HSF-1 act	MITF act	esBAF inh	HSF1 inh
COc1ccccc1CN=C1Nc2ccccc2CS1	6.4	123.0*	28.9	12.0	66.9
Cc1nc(NC(=S)NC(=O)c2ccccc2)sc1C	0.6	22.1	56.7	44.8*	14.8
N/C(=N\OC(=O)c1cccc2ccccc12)c1cccnc1	45.3*	40.7	35.0	43.5*	25.1
COc1ccc(C(=O)Nc2cccc3ccccc23)cc1	-0.3	19.0	/	51.9*	13.0
CCCNC(=O)COc1coc(CN2CCN(c3ccccc3OC)CC2)cc1=O	-2.8	-79.8	4.4	2.1	-72.5*
Cc1noc(C)c1NC(=O)Nc1ccc2c(c1)C(=O)N([C@H](C)CO)C[C@@H](C)[C@H](CN(C)S(=O)(=O)c1cn(C)cn1)OCCCC[C@@H](C)O2	/	/	/	0.4	/
Fc1ccccc1COc1ccc(/C=N/n2cnnc2)cc1	36.8*	11.5	/	38.1	6.5
O=C(NCc1ccccc1)c1ccc2c(=O)n3c(nc2c1)CCCCC3	-6.5	-1.5	0.6	2.9	2.8
C[C@H]1CN([C@@H](C)CO)C(=O)CCCn2cc(nn2)CO[C@@H]1CN(C)Cc1ccc2c(c1)OCCO2	/	/	/	-6.7	/
Cc1c(Cl)cccc1Nc1nc(N)nc(CSc2ncccn2)n1	3.4	26.5	1.3	52.5*	19.8
COc1ccc(S(=O)(=O)NCCC(=O)NCc2cccs2)cc1	/	-76.8	-0.8	0.0	-70.3*
O=C(Nc1ccc(O)c2c(=O)cc(-c3ccccc3Cl)oc12)c1ccc(F)cc1	-2.3	12.0	-11.2	37.9	-1.8
O=C(c1cc(-c2ccc(Cl)c(Cl)c2)on1)N1CCOCC1	2.9	43.0	89.8*	42.0*	24.1
Cc1c(C(=O)OCC(C)C)[nH]c2c1C(=O)CC(c1ccco1)C2 (configuration not stated)	-17.4	-16.5	-5.5	-47.6	-17.8
CN1CCN(CC(=O)N2N=C(c3cccs3)CC2c2ccco2)CC1 (configuration not stated)	-0.6	-65.4	-7.7	/	-57.5*
COc1cc(C(=O)NCc2ccc(-c3nc4ccccc4s3)cc2)cc(OC)c1OC	-2.1	30.4	47.6	/	22.3
Cc1[nH]c(C)c(C(=O)/C=C/c2ccc([N+](=O)[O-])cc2)c1C	-4.5	69.7*	3.8	11.2	32.9
O=C(COC(=O)C1CSC2(c3ccc(F)cc3)CCC(=O)N12)NC(=O)NC1CCCC1 (configuration not stated)	-0.1	57.2*	2.4	/	19.8
Cc1ccc(S(=O)(=O)Nc2ccc3c(c2)C(=O)N([C@@H](C)CO)C[C@H](C)[C@H](CN(C)C(=O)Nc2cccc4ccccc24)O3)cc1	/	/	/	7.8	/
CN1CCN(/N=C/c2ccc(N(c3ccccc3)c3ccccc3)cc2)CC1	0.1	6.2	13.2	-0.6	5.3
C[C@H](CO)N1C[C@H](C)[C@@H](CN(C)Cc2ccc(C(=O)O)cc2)Oc2ncc(-c3ccccc3)cc2C1=O	/	/	/	-1.7	/
Nc1ccc2ccccc2c1[N+](=O)[O-]	-0.7	/	-10.4	-3.4	/
N#Cc1cc2c(nc1SCC1COc3ccccc3O1)CCC2 (configuration not stated)	/	49.1	110.5*	/	34.9
Cc1ccc(NC(=O)Nc2ccc(Cl)cn2)cc1	16.1	77.3*	77.8	/	40.2
COC(=O)c1ccc(C(=O)Nc2ccc3c(c2)C(=O)NC3=O)cc1	-0.8	-1.8	/	12.7	2.4
SMILES	Wnt bcat act	HSF-1 act	MITF act	esBAF inh	HSF1 inh
O=C(C[C@@H]1C=C[C@H](NC(=O)Nc2ccccc2)[C@H](CO)O1)NCc1ccccn1	/	/	/	0.6	/
C[C@H]1CN([C@@H](C)CO)C(=O)c2cccc(NC(=O)C3CC3)c2O[C@@H]1CN(C)CC1CCCCC1	/	/	/	-2.1	/
CCOc1ccccc1C(=O)Nc1cccc(-c2ccc(N3CCOCC3)nn2)c1	?	38.0	110.8*	62.8*	23.6
O=C(N[C@@H]1CC[C@@H](CCn2cc(-c3cccnc3)nn2)O[C@H]1CO)c1ccccc1F	/	/	/	-0.1	/
CCn1c(CNC(=O)Cc2ccc(OC)cc2)nnc1SCC(=O)c1ccc(Br)cc1	-3.5	44.8	-2.6	/	21.5
CC(=O)c1sc(Nc2nc3cc4c(cc3s2)OCO4)nc1C	?	33.9	3.1	/	6.6
CC(=O)Nc1ccc(Nc2ncnc3c2cnn3-c2ccccc2)cc1	/	20.4	45.0	31.2	1.9
N#Cc1c(N)nc(SCc2ccncc2)c(C#N)c1-c1cccs1	/	-70.0	-5.3	5.8	-67.6*
C/C(=N\NC(=O)c1cccs1)c1ccc(C(=O)O)s1	-0.9	44.8	-5.5	/	20.2
Cc1c(C(=O)NC2CCCCC2)oc2ccc(F)cc12	18.0	28.4	37.2	42.6*	15.8
COc1ccc(OCCSc2ncccn2)cc1	/	?	37.7	?	18.5
O=c1cc(COc2ccc(Cl)c(Cl)c2)nc2sccn12	?	56.9*	73.6	45.4*	35.0
CC(C)CC#Cc1cnc2c(c1)C(=O)N([C@@H](C)CO)C[C@@H](C)[C@@H](CN(C)C(=O)Nc1ccccc1F)O2	/	/	/	3.6	/
CCOCC(=O)Nc1nc2ccc(OC)cc2s1	/	48.7	?	/	24.6
O=C(C[C@H]1C=C[C@@H](NC(=O)c2ccc(F)cc2)[C@H](CO)O1)NCCc1ccccc1	/	/	/	1.3	/
Cc1sc2c(c1C)C(=O)NC(c1ccccc1F)N2 (configuration not stated)	31.8*	33.7	32.8	/	25.5
O=C(Nc1ccc2c(c1)CCC2)c1ccc(Br)o1	41.9*	39.0	31.7	47.4*	21.3
COc1ccc(NC(=O)COC(=O)C23CC4CC(CC(O)(C4)C2)C3)cc1Cl	39.4*	/	85.7*	9.9	/
N#Cc1cc2c(N)c(C(=O)Nc3ccccc3)sc2nc1N	/	34.9	/	/	0.3
C[C@@H]1CCCCO[C@H](CN(C)CC2CCCCC2)[C@@H](C)CN([C@H](C)CO)C(=O)c2cc(NS(C)(=O)=O)ccc2O1	/	/	/	-5.6	/
C[C@H](CO)N1C[C@H](C)[C@H](CN(C)Cc2ccccn2)Oc2cc(-c3ccccc3)ccc2S1(=O)=O	/	/	/	1.7	/
C[C@H]1CN([C@@H](C)CO)S(=O)(=O)c2ccc(Br)cc2O[C@H]1CN(C)Cc1ccncc1	/	/	/	1.6	/
O=C(O)CCNS(=O)(=O)c1ccccc1C(F)(F)F	0.3	-68.2	-0.8	/	-60.4*
CO[C@@H]1CN(C)C(=O)c2ccc(NC(=O)C3CC3)cc2OC[C@H](C)N(C)C[C@H]1C	/	/	/	0.8	/
COc1cccc(-c2ccc3n(c2=O)C[C@@H]2[C@@H](CO)[C@H](C(=O)NC4CCC4)N[C@H]32)c1	/	/	/	-3.7	/
C[C@@H]1CN([C@@H](C)CO)C(=O)c2cc(NS(C)(=O)=O)ccc2O[C@@H](C)CCCCO[C@@H]1CN(C)Cc1ccncc1	/	/	/	2.9	/
